Test results reported in PMC4336329 (PLoS ONE, 2015).
Screen size: about 310,000 compounds; about 14,000 (4.5%) showed an effect of 50% or more. Effects have a minus sign here. This is one part of a sample in which strong results are shown more often than they occur.

Target: human ether-à-go-go-related gene (hERG) potassium channel (human, UniProt Q12809)
Assay: primary screen, population patch clamp on CHO cells stably expressing hERG; higher = less effect of the substance
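Also: peak tail current of the secondary pulse compared with the same well before compound.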

Chain of human ether-à-go-go-related gene (hERG) potassium channel (Q12809 whole entry, looked up): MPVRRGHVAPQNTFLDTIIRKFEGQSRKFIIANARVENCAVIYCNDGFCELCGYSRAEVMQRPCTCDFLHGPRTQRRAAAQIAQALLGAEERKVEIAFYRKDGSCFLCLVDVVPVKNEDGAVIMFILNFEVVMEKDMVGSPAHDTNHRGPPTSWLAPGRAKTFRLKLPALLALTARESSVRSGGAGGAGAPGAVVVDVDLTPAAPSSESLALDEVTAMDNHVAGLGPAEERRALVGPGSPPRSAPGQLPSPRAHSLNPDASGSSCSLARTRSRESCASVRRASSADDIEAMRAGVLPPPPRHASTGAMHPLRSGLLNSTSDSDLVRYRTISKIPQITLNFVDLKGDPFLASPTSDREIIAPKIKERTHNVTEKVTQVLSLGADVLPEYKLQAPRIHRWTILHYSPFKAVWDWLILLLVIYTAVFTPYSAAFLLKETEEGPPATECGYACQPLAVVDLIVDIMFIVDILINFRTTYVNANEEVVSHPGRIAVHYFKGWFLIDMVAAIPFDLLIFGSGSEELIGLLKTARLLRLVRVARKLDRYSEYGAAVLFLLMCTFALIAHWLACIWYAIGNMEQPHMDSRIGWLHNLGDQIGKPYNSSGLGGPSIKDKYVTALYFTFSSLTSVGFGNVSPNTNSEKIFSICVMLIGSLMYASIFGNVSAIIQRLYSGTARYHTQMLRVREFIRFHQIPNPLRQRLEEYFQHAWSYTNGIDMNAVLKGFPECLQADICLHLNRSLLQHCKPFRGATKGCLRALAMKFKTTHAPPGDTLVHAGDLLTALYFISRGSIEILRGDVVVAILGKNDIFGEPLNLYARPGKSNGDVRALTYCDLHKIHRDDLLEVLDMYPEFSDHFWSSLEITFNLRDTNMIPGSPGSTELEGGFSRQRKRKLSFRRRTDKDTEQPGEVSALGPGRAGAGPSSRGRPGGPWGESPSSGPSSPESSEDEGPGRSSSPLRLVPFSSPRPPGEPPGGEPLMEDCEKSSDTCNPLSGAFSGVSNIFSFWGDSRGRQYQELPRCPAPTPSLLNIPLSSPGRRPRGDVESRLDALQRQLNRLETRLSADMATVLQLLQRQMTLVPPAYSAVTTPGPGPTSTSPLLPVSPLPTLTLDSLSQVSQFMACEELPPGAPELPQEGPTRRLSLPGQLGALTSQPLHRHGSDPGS

SMILES	hERG current change (%, negative = inhibition) at 10uM [%]
CC1CC(C)CN(CCCNC(=O)C2CCCN(c3ncnc4c3nc3n4CCCCC3)C2)C1 (stereo not shown)	-14.1
Cc1ccc(S(=O)(=O)Oc2cccc(N3C(=O)C4CC=CCC4C3=O)c2)cc1 (stereo not shown)	-17.3
C=CCN1N=C(/C=C/c2ccc(OC)cc2)CCC1=O	6.48
CC(C)Cn1c(N)c(C(=O)COC(=O)CC23CC4CC(CC(C4)C2)C3)c(=O)n(C)c1=O	-16.2
C=CCNc1nc2c(c(=O)[nH]c(=O)n2C)n1CCCc1ccccc1	-4.44
CCOP(=O)(CC(C(C)=O)C(O)c1ccccc1)OCC (stereo not shown)	11.3
CC12CCC(C(=O)n3c1nc1ccccc13)C2(C)C (stereo not shown)	-3.14
CCOC(=O)c1ccccc1NC(=O)CN(c1ccccc1)S(=O)(=O)N(C)C	-19.9
O=C(Nc1ccccc1Cl)O/N=C(/c1ccccc1)c1ccccn1	6.47
Cc1cccn2c(=O)c3cc(C(=O)NCC4CCCO4)c(=N)n(C4CCCCC4)c3nc12 (stereo not shown)	-77.3
N#C/C(=C\c1c(N2CCC(C(N)=O)CC2)nc2ccccn2c1=O)S(=O)(=O)c1ccccc1	-4.45
Cc1cc(=O)[nH]c(N2CCN(C(=O)c3ccco3)CC2)n1	14
COC(C(=O)Nc1ccc(S(=O)(=O)Nc2c(C)cccc2C)cc1)c1ccccc1 (stereo not shown)	-74.6
CCOC(=O)c1c(N)n(Cc2ccccc2)c2nc3ccccc3nc12	-29.6
Cc1cccc(-n2nnnc2SCC(=O)Nc2ccc(N3CCN(C)CC3)cc2)c1	-55
CC(C)(C)C(=O)Nc1cc(NC(=O)C(C)(C)C)cc(C(=O)NNC(=O)c2ccncc2)c1	16.5
Cc1cnc(=O)[nH]c1SCc1ccc([N+](=O)[O-])cc1	-70.1
CN(C)CCCN(C(=O)c1ccco1)c1nc(-c2ccc(Cl)cc2)cs1.Cl	-72.5
COc1cccc(N2C(=O)Nc3ccc(Br)cc3C2(O)C(=O)NCCCN(C)C)c1 (stereo not shown)	19.3
O=C(c1c(F)cccc1F)N1CCC(n2nnc3cc(C(F)(F)F)ccc32)CC1	-21.4
CCOC(=O)CNC(=O)c1sc(NC(=O)c2cccc(F)c2)nc1C	-0.522
COC(=O)C1C2c3ccccc3OC1(C)N=c1s/c(=C/c3cn(C)nc3C)c(=O)n12 (stereo not shown)	11.2
COc1ccc(C(=O)/C=C/NCc2ccc(C)cc2)cc1	-17.2
CCOc1ccc2nc(C)cc(Nc3ccc4c(c3)OCCO4)c2c1.Cl	-72.4
COCCCNc1nc2ccccc2nc1NS(=O)(=O)c1ccc(C)cc1	-8.35
O=C(N/C(=C/c1cccs1)C(=O)N1CCOCC1)c1cccs1	-8.41
O=C(NCCCc1ccncc1)C1CCC(=O)N(Cc2cccc(C(F)(F)F)c2)C1 (stereo not shown)	-18.7
O=C(NCCN1CCCCC1)Nc1ccc([N+](=O)[O-])cc1	-41.4
